# Data taken from PubChem BioAssay (EPA / NIEHS).
# The source made the active and inactive calls. The calls were made as follows: active = hit-call score of the fitted dose curve at least 0.9, where 1 is the maximum; inactive = score below 0.9.
# Experiment: ATG_M_06_CIS: Attagene CIS-FACTORIAL HepG2 Assay for M06 Transcription Factor (Internal Marker) (AID 2282950)
# Settings: HepG2 Attagene CIS-FACTORIAL M06 internal marker reporter; actives raise or lower the signal
# Method: ATG_CIS is a cell-based, multiplexed-readout assay that uses HepG2, a human liver cell line, with measurements taken at 24 hours after chemical dosing in a 24-well plate.ATG_M_06_CIS is one of 52 assay component(s) measured or calculated from the ATG_CIS assay. It is designed to make measurements of mRNA induction, a form of inducible reporter, as detected with fluorescence intensity signals by Reverse transcription polymerase chain reaction (RT-PCR) and Capillary electrophoresis technology.Data from the assay component ATG_M_06_CIS was analyzed into 1 assay endpoint. This assay endpoint, ATG_M_06_CIS, was analyzed with bidirectional fitting relative to DMSO as the negative control and baseline of activity. Using a type of inducible reporter, measures of mRNA for gain or loss-of-signal activity can be used to understand the background control at the transcription factor-level as they relate to the gene . Furthermore, this assay endpoint can be referred to as a secondary readout, because this assay has produced multiple assay endpoints where this one serves a background control function. To generalize the intended target to other relatable targets, this assay endpoint is annotated to the background measurement intended target family, where the subfamily is internal marker.
# Human liver HepG2 cells are transiently transfected with multiple reporter transcription units (MRTUs) in 6-well plates using FuGene 6 reagent (Roche; 3 ml FuGene/1 mg DNA). The MRTU constructs are regulated by a cis-regulating element (promoter). […] A major difference between the CIS and TRANS system is that in CIS activities of endogenous TFs are measured, whereas the TRANS assay evaluates changes in activities of exogenous, chimeric NR-Gal4 proteins. […] At the end of 24 hour incubation, total RNA was isolated using TriZol reagent (Invitrogen). The isolated RNA is then reverse-transcribed using oligo(dT) primer and Mo-MLV reverse transcriptase (Invitrogen) with DNAse I (Ambion) treatment for 30 min. The one-tenth of the produced cDNA was amplified by PCR using Taq DNA polymerase (Invitrogen) and two reporter sequence-specific primers. The PCR products were fluorescently labeled by primer extension with 6-arboxyfluorescein (6-FAM) 5'-labeled reporter sequence-specific primer (2 min at 95 C, 20 s at 68 C and 10 min at 72 C) and these products were digested with 5U of HpaI (New England Biolabs) for 2h at 37 C. The fragments were purified using Qiaquick PCR columns (Qiagen), analyzed on an ABI 3130xL genetic analyzer (Applied Biosystems) with peak positions identified by using a set of X-rhodamine (ROX)-labeled MapMarker1000 molecular weight standards (BioVentures). The raw capillary electrophoresis data was processed using Attagraph software (Attagene).
Structure (SMILES),AC50,outcome
CC(=O)C1=C(C)[C@@H]2C[C@@]3(C1)[C@H](C)CC[C@H]3C2(C)C,75.3 µM (active),–
COc1ccccc1O,–,inactive
CC(O)CNCC(C)O (stereo not given),–,inactive
CCCCN(CCCC)CCCCCCN(CCCC)CCCC,–,inactive
FC(F)(F)c1ccc(Cl)c(Cl)c1,–,inactive
CCCCCCCCCCCCN1CCOCC1,–,inactive
CCCCCCCCCCCCOC(C)=O,–,inactive
CC(=O)OC(C)(C)C,–,inactive
C=CC(C)CCCC(C)(C)O (stereo not given),–,inactive
CC(C)C(=O)OCC=Cc1ccccc1,–,inactive
CC=CC(=O)C1=C(C)C=CCC1(C)C,–,inactive
CCCCCCCC(=O)N(C)C,–,inactive
CCCCC/C=C\C=C\C(=O)OCC,–,inactive
CCCCCCC(O)CCOC(C)=O (stereo not given),–,inactive
CC(O)COCC(C)O (stereo not given),–,inactive
S=c1[nH][nH]c(=S)s1,–,inactive
CCCCCCCCCCO[C@@H]1O[C@H](CO)[C@@H](O)[C@H](O)[C@H]1O,–,inactive
COc1ccc2[nH]cc(CCNC(C)=O)c2c1,–,inactive
NC(=O)NC(N)=O,–,inactive
O=C(c1ccc(OCCN2CCCCC2)cc1)c1c(-c2ccc(O)cc2)sc2cc(O)ccc12,–,inactive

Structure (SMILES),AC50,outcome
CCCCCCCOC(C)=O,–,inactive
CC(C)OB(OC(C)C)OC(C)C,–,inactive
CCC(=O)OCC=Cc1ccccc1,–,inactive
CCC(=O)OC/C=C(\C)CCC=C(C)C,–,inactive
CC(=N[Si](C)(C)C)O[Si](C)(C)C,–,inactive
O=C(O)c1cccc(Cl)n1,–,inactive
O=[N+]([O-])c1cc(N(CCO)CCO)ccc1NCCO,–,inactive
O=S(=O)(O)c1cc(S(=O)(=O)O)c2c(N=Nc3ccccc3)c(O)ccc2c1,–,inactive
CCCCCCOC(C)=O,–,inactive
CCOC(=O)C=Cc1ccccc1,–,inactive
Cc1cc(O)c2c(c1)C(=O)c1cc(O)cc(O)c1C2=O,–,inactive
CCn1cc(C(=O)O)c(=O)c2ccc(C)nc21,–,inactive
CN(C)C(=O)Nc1ccccc1,–,inactive
CC/C=C\C#N,–,inactive
O=C(O)c1cc2ccccc2cc1O,–,inactive
Cc1cccc(O)c1,–,inactive
CC12CCC(C1)C(C)(C)C2O (stereo not given),–,inactive
NCCN1CCNCC1,–,inactive
CN1CCc2cccc3c2[C@H]1Cc1ccc(O)c(O)c1-3,–,inactive
Cc1ccc(C(C)(C)O)cc1,–,inactive
